FBPA Giardia inh: inhibitors of Giardia lamblia fructose-1,6-bisphosphate aldolase; A8B2U2; purified Giardia FBPA; 290,000 compounds, 0.71% hits; Potency, µM (top dose mostly 59.6 µM), inactives show at the highest dose activity, negative = inhibition, usual class: inhibitors; further: nearly all actives have a fitted effect of over 55% in size
Target sequence (A8B2U2 whole entry, looked up): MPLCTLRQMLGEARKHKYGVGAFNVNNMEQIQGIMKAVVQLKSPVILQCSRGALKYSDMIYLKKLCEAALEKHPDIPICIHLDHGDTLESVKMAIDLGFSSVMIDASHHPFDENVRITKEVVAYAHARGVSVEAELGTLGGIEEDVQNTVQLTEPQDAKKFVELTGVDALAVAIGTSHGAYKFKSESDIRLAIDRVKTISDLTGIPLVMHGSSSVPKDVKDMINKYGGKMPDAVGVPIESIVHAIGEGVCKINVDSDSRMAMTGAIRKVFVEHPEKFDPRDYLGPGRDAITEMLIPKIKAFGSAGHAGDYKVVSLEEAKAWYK
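Giardia FBPA (40 nM reagent) was preincubated 10 min at RT with compound (up to 57.5 uM final), then substrate plus GAPDH/TPI/NAD/arsenate coupling system with diaphorase/resazurin was added; resorufin fluorescence (525/598 nm) was read after 20 min.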
Sm TGR inh: S. mansoni TGR enzyme inhibition; Q962Y6; purified TGR, DTNB reduction, TNB absorbance 405 nm; Potency, µM (doses to about 114 µM), inactives show at the highest dose activity change, negative = inhibition, most hits filed as inhibitors; 360,000 compounds, 3% hits; further: nearly all actives have a fitted effect of over 60% in size
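TGR 20 nM + NADPH 100 uM (dispensed conc.), cpd preinc 15 min RT; start with NADPH (500 uM addition) then DTNB (15 mM addition). Kinetic TNB absorbance, 405 nm filter. Four-parameter Hill fit across titration.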
AmpC inh no detg: inhibitors of E. coli AmpC beta-lactamase without detergent; P00811; AmpC nitrocefin hydrolysis, absorbance 480 nm, 0.0001% Triton; Potency, µM (highest dose often 57.1 µM), for the others: at the top dose activity change, negative = inhibition, hits mostly inhibitors; 330,000 compounds, 0.52% hits; AID 485341;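 further: plate controls were no compound for no effect and no enzyme for full effect; nearly all actives have a fitted effect of over 20% in size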
Target sequence (P00811 whole entry, looked up): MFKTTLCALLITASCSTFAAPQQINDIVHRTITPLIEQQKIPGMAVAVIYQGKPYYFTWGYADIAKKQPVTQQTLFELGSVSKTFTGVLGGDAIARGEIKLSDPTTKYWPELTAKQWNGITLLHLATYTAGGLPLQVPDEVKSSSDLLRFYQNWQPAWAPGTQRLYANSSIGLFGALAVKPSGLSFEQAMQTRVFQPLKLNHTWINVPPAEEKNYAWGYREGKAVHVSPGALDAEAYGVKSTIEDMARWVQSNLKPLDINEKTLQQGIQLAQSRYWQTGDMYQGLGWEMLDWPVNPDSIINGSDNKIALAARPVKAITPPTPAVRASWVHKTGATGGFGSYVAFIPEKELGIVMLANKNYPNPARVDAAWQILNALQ
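20 mM phosphate pH 7.0 + 0.01% (detergent screen) or 0.0001% Triton X-100; 5.3 nM AmpC reagent; cpd preinc 15 min RT; nitrocefin (800 uM stock) to start; A480 q20 s × 4 min; Activity was normalised to no-enzyme and no-compound control wells.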
RE007 growth inh: less growth of the S. pombe RE007 Vpr strain | S. pombe RE007 Vpr strain, BacTiter-Glo ATP luminescence, 24 h | Potency, µM (series often up to 92.2 µM), without a hit: at the highest dose activity change, negative = less growth, actives largely listed as inhibitors | 360,000 compounds, 0.21% hits | AID 651644; active means well fitted falling curve with a large enough effect; inconclusive means small, poorly fitted or top-dose-only effect; inactive means no such curve, though single readings can be large or run the other way; further: nearly all actives have a fitted effect of over 50% in size
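Fission yeast strain RE007, carrying one chromosomally integrated HIV-1 vpr copy, was seeded at OD 0.01 in PMG+AL medium with 23 nL pinned compound. After 24 h at 30 °C and 99% humidity, viability was read by BacTiter-Glo luminescence.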
AmpC detergent: inhibitors of E. coli AmpC beta-lactamase with detergent; P00811; AmpC hydrolysis of nitrocefin, absorbance 480 nm, 0.01% Triton; Potency, µM (highest dose often 114 µM), for the others: at the highest dose activity change, negative = inhibition, actives largely listed as inhibitors; 370,000 compounds, 0.041% hits; AID 485294;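 further: 0% = no-compound wells and -100% = no-enzyme wells; nearly all actives have a fitted effect of over 25% in size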
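20 mM phosphate pH 7.0 + 0.01% (detergent screen) or 0.0001% Triton X-100; 5.3 nM AmpC reagent; cpd preinc 15 min RT; nitrocefin (800 uM stock) to start; A480 q20 s × 4 min; Activity was normalised to no-enzyme and no-compound control wells.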
* marks the source's active call; other numbers are inactive results. The list is not random: actives were taken first. Their share in the collection is about 3.4%. Unless noted, the call rests on the fitted dose curve; in most records, active means well fitted curve in the direction sought with a large enough effect; inconclusive means small, poorly fitted or top-dose-only effect, or another doubt; inactive means no such curve, though single readings can be large; an effect the other way counts as inactive or inconclusive. Unless noted, on the % scale 0 is the no-effect control and ±100 the full control effect; potency means the concentration at half of the fitted maximal effect.

Screening COc1ccc(C(CNC(=O)c2cccc(S(=O)(=O)Nc3ccc(C)cc3)c2)N2CCCCC2)cc1 (centres undefined) returned Sm TGR inh 0%, AmpC inh no detg 7%, RE007 growth inh 2% and AmpC detergent -10%.
`Cc1cccc(-c2nc(CS(=O)CC(=O)NCC3CCCO3)c(C)o2)c1` (centres undefined) gave FBPA Giardia inh -2%, Sm TGR inh 28µM*, AmpC inh no detg 0%, RE007 growth inh -3% and AmpC detergent inconclusive.
CCN(CC)c1ccc(/C=N/NC(=O)C(O)(c2ccccc2)c2ccccc2)o1 was read as FBPA Giardia inh -11%, Sm TGR inh 14µM*, AmpC inh no detg -23% and AmpC detergent -2%.
`CCc1nnc(NC(=O)CSc2nnc(-c3cccnc3)n2CCc2ccccc2)s1` gave FBPA Giardia inh -2%, Sm TGR inh -28%, AmpC inh no detg -1%, RE007 growth inh 10% and AmpC detergent -12%.
Screening O=C(O)c1cccc(N2C(=O)c3cc([N+](=O)[O-])cc4cc([N+](=O)[O-])cc(c34)C2=O)c1 returned FBPA Giardia inh inconclusive, Sm TGR inh 2µM*, AmpC inh no detg -32%, RE007 growth inh -8% and AmpC detergent -17%.
For O=C1C(Cl)=CC(=Nc2ccc(O)cc2)C=C1Cl the results were FBPA Giardia inh inconclusive, Sm TGR inh 0.89µM*, AmpC inh no detg 28µM*, RE007 growth inh -5% and AmpC detergent inconclusive.
Screening O=C(Sc1ccc(Cl)cc1)c1ccccn1 returned RE007 growth inh 22µM*.
For O=C(Nc1ccc2oc(-c3cccnc3)nc2c1)c1ccc(-c2cccc(OC(F)(F)F)c2)o1 the results were Sm TGR inh 10µM* and AmpC detergent 34%.
`COc1cccc(-c2ccc(SCC(=O)NCCc3ccccc3)nn2)c1` gave FBPA Giardia inh 1%, Sm TGR inh -5%, AmpC inh no detg -26%, RE007 growth inh 3% and AmpC detergent -7%.
For CC(=O)N1CC=C2C(C#N)=C(N)C(C#N)(C#N)C(CCc3ccccc3)C2C1 (centres undefined) the results were FBPA Giardia inh -29%, Sm TGR inh 40µM*, AmpC inh no detg -23%, RE007 growth inh 24% and AmpC detergent -7%.
`NS(=O)(=O)c1ccc(CCNC(=O)CN2CCN(c3ccccc3O)CC2)cc1` gave FBPA Giardia inh -10%, Sm TGR inh -17%, AmpC inh no detg -1%, RE007 growth inh 9% and AmpC detergent inconclusive.
Screening COc1ccc2nc(SCC(=O)Nc3c(C)cccc3C)[nH]c2c1 returned FBPA Giardia inh -3%, Sm TGR inh 0%, AmpC inh no detg -10%, RE007 growth inh 2% and AmpC detergent -2%.
Screening Cc1ccc(S(=O)(=O)CCC(=O)Nc2ccccc2Cl)cc1 returned FBPA Giardia inh 19%, Sm TGR inh -3%, AmpC inh no detg -1%, RE007 growth inh -9% and AmpC detergent 1%.
Screening C/C(=N\OCc1nc2ccccc2c(=O)n1/N=C/c1cc([N+](=O)[O-])ccc1O)c1ccccc1 returned FBPA Giardia inh 0%, Sm TGR inh 35µM*, AmpC inh no detg -60%, RE007 growth inh 7% and AmpC detergent -2%.
For CN(CC(=O)NCC1CCCCC1)S(=O)(=O)c1ccc(F)cc1 the results were FBPA Giardia inh -5%, Sm TGR inh -14%, AmpC inh no detg -3%, RE007 growth inh -1% and AmpC detergent -8%.
For O=c1[nH]c2ccc(NC(=S)Nc3ccc(Cl)cc3Cl)cc2[nH]1 the results were FBPA Giardia inh -11%, Sm TGR inh 11µM*, AmpC inh no detg -21%, RE007 growth inh 4% and AmpC detergent -4%.
Screening CS(=O)(=O)N(CC(=O)NCc1cccnc1)C1CCCCC1 returned FBPA Giardia inh 3%, Sm TGR inh 3%, AmpC inh no detg -8%, RE007 growth inh 17% and AmpC detergent -7%.
CCN(CC)c1ccc(NC(=O)CSc2nnc3nc(C)cc(C)n23)cc1 was read as FBPA Giardia inh 2%, Sm TGR inh -13%, AmpC inh no detg 4%, RE007 growth inh -6% and AmpC detergent -3%.
Screening COc1ccccc1N(CC1CO1)S(=O)(=O)c1ccccc1 (centres undefined) returned FBPA Giardia inh -3%, Sm TGR inh 2%, AmpC inh no detg -6%, RE007 growth inh 14% and AmpC detergent inconclusive.
Screening CC(C)(C)c1ccc(C(=O)NCC(c2cccs2)S(=O)(=O)c2cccs2)cc1 (centres undefined) returned Sm TGR inh 35µM* and AmpC detergent 11%.
For Clc1ccc(N2CCNCC2)nn1 the results were FBPA Giardia inh -1%, Sm TGR inh -11%, AmpC inh no detg -6%, RE007 growth inh 12% and AmpC detergent inconclusive.
`O=C(COC(=O)c1ccc([N+](=O)[O-])o1)Nc1cccc2ccccc12` gave FBPA Giardia inh -29%, Sm TGR inh 14µM*, AmpC inh no detg -43%, RE007 growth inh -13% and AmpC detergent -8%.
For NC(=O)C1=C(N)c2ccccc2C1c1ccccc1 (centres undefined) the results were RE007 growth inh 2%.
`Cc1ccc(N(CCC#N)C(=O)CCl)cc1C` gave FBPA Giardia inh -4%, Sm TGR inh 18µM*, AmpC inh no detg -18%, RE007 growth inh 1% and AmpC detergent 3%.
Screening COc1ccccc1NC(=S)NCc1ccco1 returned FBPA Giardia inh -4%, Sm TGR inh 35µM*, AmpC inh no detg -7%, RE007 growth inh -14% and AmpC detergent -4%.
CCOC(=O)c1c(-c2ccco2)csc1NC(=O)COC(=O)c1cnccn1 was read as Sm TGR inh 7.9µM*, AmpC inh no detg 45%, RE007 growth inh 7% and AmpC detergent 0%.
O=[N+]([O-])c1ccc(N2CCNCC2)cc1NCc1ccco1 was read as FBPA Giardia inh 3%, Sm TGR inh -7%, AmpC inh no detg 18µM* and AmpC detergent -11%.
